Assay results: PubChem BioAssay (NCATS)
“And” between values parts separate entries of the source, which are not always exact repeats. Equal entries are not always repeated. Results filed as inconclusive are left out. The source made the active and inactive calls. Unless noted, calls come from the whole dose curve; as a rule, active = well fitted curve in the direction sought with a large enough effect; inconclusive = small, poorly fitted or top-dose-only effect, or another doubt; inactive = no such curve, though single readings can be large; an effect the other way counts as inactive or inconclusive.

Tests used:
[1] = biological target: Retinoic acid receptor RXR-alpha (Homo sapiens) (UniProt P19793); experiment: qHTS assay for small molecule antagonists of retinoid X receptor alpha signaling (AID 588546; active = well fitted inhibition curve with a large enough effect in the signal ratio, with a control signal flat, not every such curve was filed as active; the % refers to the signal ratio;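 note: cells stimulated with 9-cis-retinoic acid as agonist; % is set by controls: 0 for no effect and ±100 for the full control effect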); conditions: HEK293T RXRa-UAS-bla, beta-lactamase ratio, antagonist mode
Chain of Retinoic acid receptor RXR-alpha (Homo sapiens) (P19793 whole entry, looked up): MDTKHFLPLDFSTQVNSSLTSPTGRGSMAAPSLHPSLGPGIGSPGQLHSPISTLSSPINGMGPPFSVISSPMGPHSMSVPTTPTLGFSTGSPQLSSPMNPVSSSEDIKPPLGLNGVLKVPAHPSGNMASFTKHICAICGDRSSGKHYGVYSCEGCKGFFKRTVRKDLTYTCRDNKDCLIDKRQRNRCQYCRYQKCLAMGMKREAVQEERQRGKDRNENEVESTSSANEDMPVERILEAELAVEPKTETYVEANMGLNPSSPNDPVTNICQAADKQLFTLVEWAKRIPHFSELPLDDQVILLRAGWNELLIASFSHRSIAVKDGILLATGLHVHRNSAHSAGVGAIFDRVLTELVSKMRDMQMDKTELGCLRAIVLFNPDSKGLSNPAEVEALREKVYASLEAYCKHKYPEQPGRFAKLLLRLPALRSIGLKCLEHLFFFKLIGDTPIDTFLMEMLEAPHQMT
Summary of the method: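 Beta-lactamase reporter inhibition, read as CCF4 fluorescence ratio (ex 405, em 460/530 nm) after 2 h at RT. HEK293T UAS-bla cells, 2500/well, were stimulated with 9-cis-RA at 500 or 100 nM final alongside test compound for 18 h at 37 C.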

[2] = biological target: Thyroid hormone receptor beta (Homo sapiens) (UniProt P10828); experiment: qHTS assay for small molecule antagonists of thyroid hormone receptor beta signaling (AID 588547; active = well fitted inhibition curve with a large enough effect in the signal ratio, with a control signal flat, not every such curve was filed as active; the % refers to the signal ratio;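 note: cells stimulated with 0.4 nM T3 agonist during compound exposure; series mostly up to about 77 µM; % is set by controls: 0 for no effect and ±100 for the full control effect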); conditions: TR-UAS-bla HEK293, beta-lactamase ratio, antagonist mode, 18 h
Chain of Thyroid hormone receptor beta (Homo sapiens) (P10828 whole entry, looked up): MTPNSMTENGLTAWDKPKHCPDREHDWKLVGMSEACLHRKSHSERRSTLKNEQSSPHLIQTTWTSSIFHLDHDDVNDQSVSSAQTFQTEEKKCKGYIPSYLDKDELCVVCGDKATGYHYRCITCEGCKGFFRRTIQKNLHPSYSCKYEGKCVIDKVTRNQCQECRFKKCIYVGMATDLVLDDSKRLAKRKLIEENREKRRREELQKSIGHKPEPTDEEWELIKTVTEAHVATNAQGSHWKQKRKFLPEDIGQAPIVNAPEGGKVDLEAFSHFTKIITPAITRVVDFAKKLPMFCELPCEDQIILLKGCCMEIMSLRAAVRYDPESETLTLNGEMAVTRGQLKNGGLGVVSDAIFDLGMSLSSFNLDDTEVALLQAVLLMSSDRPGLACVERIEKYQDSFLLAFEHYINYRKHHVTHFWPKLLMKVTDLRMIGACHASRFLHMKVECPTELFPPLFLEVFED
Summary of the method: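 TR-UAS-bla GripTite HEK293 cells in 2% charcoal/dextran FBS medium; compounds 0.59 nM to 92 uM with T3 at 0.4nM final, 18 h at 37 C. Beta-lactamase read by CCF4 fluorescence (460/530 nm); Hill fits gave IC50 and efficacy.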

[3] = biological target: Voltage-gated inwardly rectifying potassium channel KCNH2 (Homo sapiens) (UniProt Q12809); experiment: qHTS Assay for Small Molecule Inhibitors of the Human hERG Channel Activity (AID 588834);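 note: top concentration of the series differs between compounds; % is set by controls: 0 for no effect and ±100 for the full control effect; lower thallium flux fluorescence means stronger hERG block; nearly all actives have a fitted effect of over 50% in size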
Chain of Voltage-gated inwardly rectifying potassium channel KCNH2 (Homo sapiens) (Q12809 whole entry, looked up): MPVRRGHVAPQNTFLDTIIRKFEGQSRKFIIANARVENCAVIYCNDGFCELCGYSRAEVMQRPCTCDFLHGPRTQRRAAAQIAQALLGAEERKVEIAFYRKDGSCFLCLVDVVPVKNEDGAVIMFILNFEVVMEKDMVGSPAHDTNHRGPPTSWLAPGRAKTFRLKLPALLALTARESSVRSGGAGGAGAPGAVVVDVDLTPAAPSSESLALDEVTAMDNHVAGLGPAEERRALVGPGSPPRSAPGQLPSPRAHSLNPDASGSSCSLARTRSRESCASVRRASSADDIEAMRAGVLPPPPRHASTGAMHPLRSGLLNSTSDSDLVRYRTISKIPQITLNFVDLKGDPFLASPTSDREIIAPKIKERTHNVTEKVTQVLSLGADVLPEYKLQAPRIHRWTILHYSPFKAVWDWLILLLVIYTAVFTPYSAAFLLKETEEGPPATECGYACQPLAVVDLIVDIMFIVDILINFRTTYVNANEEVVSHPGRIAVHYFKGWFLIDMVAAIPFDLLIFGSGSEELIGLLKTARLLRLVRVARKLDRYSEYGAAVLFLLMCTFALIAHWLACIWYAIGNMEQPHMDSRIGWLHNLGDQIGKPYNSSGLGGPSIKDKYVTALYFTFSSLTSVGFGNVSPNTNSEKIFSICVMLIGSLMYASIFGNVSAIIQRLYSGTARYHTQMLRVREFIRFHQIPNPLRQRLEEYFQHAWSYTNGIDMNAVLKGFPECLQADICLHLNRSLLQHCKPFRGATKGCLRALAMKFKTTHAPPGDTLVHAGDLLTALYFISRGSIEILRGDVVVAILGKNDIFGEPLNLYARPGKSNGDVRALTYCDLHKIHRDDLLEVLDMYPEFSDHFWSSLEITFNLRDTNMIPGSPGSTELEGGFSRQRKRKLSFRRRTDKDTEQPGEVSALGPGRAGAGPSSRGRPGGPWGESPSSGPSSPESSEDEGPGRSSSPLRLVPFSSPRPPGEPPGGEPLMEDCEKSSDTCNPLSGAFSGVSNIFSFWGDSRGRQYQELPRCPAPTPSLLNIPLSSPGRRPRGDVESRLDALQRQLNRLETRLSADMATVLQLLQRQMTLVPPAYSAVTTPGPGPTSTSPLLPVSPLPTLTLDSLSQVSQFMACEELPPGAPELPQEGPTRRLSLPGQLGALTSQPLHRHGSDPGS
Summary of the method: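 Blockade is seen as reduced FluxOR thallium-flux fluorescence in U2OS cells expressing hERG from a BacMam construct, in Opti-MEM with 2% FCS. Concentration-response data fitted to the Hill equation for AC50.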

[4] = qHTS assay for small molecule agonists of the antioxidant response element (ARE) signaling pathway (AID 651741; active = well fitted activation curve with a large enough effect in the signal ratio; the % refers to the signal ratio; note: potency is the fitted concentration of half-maximal effect)
Summary of the method: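 CellSensor ARE-bla HepG2 cells (2,000/well) carrying ARE-driven beta-lactamase, exposed 16 h at 37 C. LiveBLAzer B/G FRET substrate added for 2 h at room temperature; fluorescence intensity read.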

[5] = qHTS assay for small molecule activators of the p53 signaling pathway (AID 651743; active = well fitted activation curve with a large enough effect in the signal ratio, not every such curve was filed as active; the % refers to the signal ratio; note: potency is the fitted concentration of half-maximal effect); conditions: HCT-116 p53RE-bla, beta-lactamase FRET ratio, 16 h; activation: hits give high values
Summary of the method: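 p53RE-bla HCT-116 cells carrying a beta-lactamase reporter under p53 response elements were exposed to compounds for 16 hours at 37 C. Reporter activity read as fluorescence after 2 hours at room temperature with LiveBLAzer B/G FRET substrate.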

[6] = qHTS assay for small molecule activators of the nuclear factor-kappa B (NF-kB) signaling pathway (AID 651749; active = well fitted activation curve with a large enough effect in the signal ratio; the % refers to the signal ratio; note: series mostly up to about 77 µM; % of control where 0% means no effect); conditions: NF-kB-bla ME-180 cells, beta-lactamase FRET ratio, 16 h; activation: hits give high values
Summary of the method: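 NF-kB-bla ME-180 cells carrying a beta-lactamase reporter under an NF-kB response element, 2,000 cells/well, exposed to compound for 16 hr at 37C; FRET-based beta-lactamase fluorescence read-out of pathway activation.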

[7] = qHTS assay for small molecule disruptors of the mitochondrial membrane potential - 1 hr assay (AID 651754; calls by dose curve; note: potency is the fitted concentration of half-maximal effect; nearly all actives have a fitted effect of over 35% in size)
Summary of the method: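 HepG2 cells, attached overnight, were exposed to compound for 1 hr at 37C, then stained 30 min with a potentiometric dye. Ratio of red aggregate (590nm) to green monomer (535nm) fluorescence reports membrane potential; collapse shifts signal toward green.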

[8] = qHTS assay for small molecule disruptors of the mitochondrial membrane potential - 5 hr assay (AID 651755; calls by dose curve; note: potency is the fitted concentration of half-maximal effect; nearly all actives have a fitted effect of over 40% in size)
Summary of the method: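 HepG2 cells (2,000/well), attached overnight, exposed to compound 5 hr at 37C, then Mito-MPS dye 30 min. Fluorescence read for monomers (490/535 nm) and aggregates (540/590 nm).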

[9] = biological target: Tumor necrosis factor (Homo sapiens) (UniProt P01375); experiment: qHTS assay to identify small molecules that stimulate Tumor Necrosis Factor-alpha (TNF-alpha) secretion (AID 651757; active = well fitted curve in the direction sought with a large enough effect in the signal ratio; the % refers to the signal ratio; note: 0% is about no effect)
Chain of Tumor necrosis factor (Homo sapiens) (P01375 whole entry, looked up): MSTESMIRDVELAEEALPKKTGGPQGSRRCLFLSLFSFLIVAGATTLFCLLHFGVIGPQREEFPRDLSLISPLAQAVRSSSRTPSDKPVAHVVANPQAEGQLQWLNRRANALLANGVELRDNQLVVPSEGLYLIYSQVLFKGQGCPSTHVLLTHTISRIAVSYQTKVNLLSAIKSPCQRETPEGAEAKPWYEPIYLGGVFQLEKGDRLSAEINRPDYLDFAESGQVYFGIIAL
Summary of the method: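 THP-1 cells (3000/well) exposed to compounds 17 hrs at 37 C. Secreted TNF-alpha detected by HTRF with cryptate- and XL665-labeled anti-TNF-alpha antibodies after 3 hr at room temperature.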

[10] = qHTS assay for environmental chemicals that activate the Aryl hydrocarbon Receptor (AhR) signaling pathway (AID 651777); conditions: 1A2-DRE human hepatoma cells, luciferase, 24 h; activation: hits give high values; note: potency is the fitted concentration of half-maximal effect; nearly all actives have a fitted effect of over 15% in size
Summary of the method: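 Concentration–response screening used 1,200 1A2-DRE cells per well, 24 hr compound exposure (37 C, 5% CO2), and One-Glo luminescence as the AhR-driven CYP1A2 reporter signal.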

[11] = biological target: Peroxisome proliferator-activated receptor alpha (Homo sapiens) (UniProt Q07869); experiment: qHTS assay for small molecule agonists of the peroxisome proliferator-activated receptor alpha (PPARalpha) signaling pathway (AID 651778); conditions: PathHunter PPARalpha complementation, chemiluminescence, 6 h; hits give high values; note: % of control where 0% means no effect
Chain of Peroxisome proliferator-activated receptor alpha (Homo sapiens) (Q07869 whole entry, looked up, the tested form may be a part): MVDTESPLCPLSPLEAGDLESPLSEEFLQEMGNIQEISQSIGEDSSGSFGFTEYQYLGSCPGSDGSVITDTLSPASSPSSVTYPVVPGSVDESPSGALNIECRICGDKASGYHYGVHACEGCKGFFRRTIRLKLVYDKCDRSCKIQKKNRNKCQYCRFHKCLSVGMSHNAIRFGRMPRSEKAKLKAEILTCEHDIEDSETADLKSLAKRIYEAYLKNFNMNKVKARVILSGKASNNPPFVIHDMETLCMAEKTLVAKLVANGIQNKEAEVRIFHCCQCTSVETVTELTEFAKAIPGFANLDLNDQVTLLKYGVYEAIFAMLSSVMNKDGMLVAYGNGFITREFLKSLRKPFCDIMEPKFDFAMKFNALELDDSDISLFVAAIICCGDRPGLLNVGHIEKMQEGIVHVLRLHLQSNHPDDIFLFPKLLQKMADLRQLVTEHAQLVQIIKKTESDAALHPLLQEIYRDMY
Summary of the method: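 Enzyme-fragment complementation assay in which ligand-bound PPARalpha translocates and forms an active enzyme that generates chemiluminescence. Cells were plated overnight, exposed to compound for 6 hr at 37 C, and then given detection reagent for 60 min at room temperature.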

[12] = biological target: Nuclear receptor ROR-gamma (Homo sapiens) (UniProt P51449); experiment: qHTS assay for small molecule antagonists of the retinoid-related orphan receptor gamma (ROR-gamma) signaling pathway (AID 651802); note: potency is the fitted concentration of half-maximal effect; nearly all actives have a fitted effect of over 60% in size
Chain of Nuclear receptor ROR-gamma (Homo sapiens) (P51449 whole entry, looked up): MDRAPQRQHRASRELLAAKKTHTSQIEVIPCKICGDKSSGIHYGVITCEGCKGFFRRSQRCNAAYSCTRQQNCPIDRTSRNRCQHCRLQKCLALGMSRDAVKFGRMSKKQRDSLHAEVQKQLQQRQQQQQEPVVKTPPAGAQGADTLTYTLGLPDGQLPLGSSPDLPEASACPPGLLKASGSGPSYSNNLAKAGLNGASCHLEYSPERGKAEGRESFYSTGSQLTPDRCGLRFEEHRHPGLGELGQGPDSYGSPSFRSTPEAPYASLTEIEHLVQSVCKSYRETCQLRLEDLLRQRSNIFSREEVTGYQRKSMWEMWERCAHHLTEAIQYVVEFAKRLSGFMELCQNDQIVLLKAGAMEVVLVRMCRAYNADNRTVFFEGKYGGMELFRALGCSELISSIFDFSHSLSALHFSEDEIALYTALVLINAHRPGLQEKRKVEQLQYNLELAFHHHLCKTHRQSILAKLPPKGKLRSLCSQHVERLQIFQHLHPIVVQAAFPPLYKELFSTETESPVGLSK
Summary of the method: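 CHO cells with TET-inducible ROR-gamma and RORE-luciferase reporter, dosed then doxycycline-induced. After 16 h at 37C, One-Glo luminescence read; decreased signal indicates antagonism.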

[13] = qHTS assay for small molecule agonists of the antioxidant response element (ARE) signaling pathway measured by Nrf2-dependant transcriptional activity (AID 720636; active = well fitted curve in the direction sought with a large enough effect in the repeat runs; an effect the other way counts as inactive or inconclusive;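 note: HepG2 cells with an ARE-driven luciferase reporter; % of control where 0% means no effect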)
Summary of the method: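 Attachment 6 hr at 37 C, then compound versus DMSO vehicle for 16 hr in ARE-luc HepG2 cells (1% dialyzed FBS); luminescence recorded 30 min after ONE-Glo addition at room temperature.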

[14] = qHTS assay for small molecule antagonists of the retinoid-related orphan receptor gamma (ROR-gamma) signaling pathway - cell viability counter screen (AID 720652; active = well fitted curve in the direction sought with a large enough effect in the repeat runs; an effect the other way counts as inactive or inconclusive;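 note: series mostly up to about 92 µM; compound exposure lasted 16 hr before ATP read; % is set by controls: 0 for no effect and ±100 for the full control effect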)
Summary of the method: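 CHO cells carrying TET-inducible ROR and RORE-luciferase reporter, plated 5 hr, then dosed with compound plus doxycycline. After 16 hr at 37 C, viability read as intracellular ATP by CellTiter-Glo luminescence.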

[15] = qHTS assay for small molecule agonists of the antioxidant response element (ARE) signaling pathway measured by Nrf2-dependant transcriptional activity - cell viability counter screen (AID 720653; active = well fitted curve in the direction sought with a large enough effect in the repeat runs; an effect the other way counts as inactive or inconclusive; note: % is set by controls: 0 for no effect and ±100 for the full control effect); conditions: ARE-bla HepG2 viability, CellTiter-Glo ATP luminescence, 16 h; max response: hits give low values
Summary of the method: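 ARE-bla HepG2 cells treated with compounds for 16 h at 37C; this counter screen measures viability as intracellular ATP by CellTiter-Glo luminescence after 30 min at room temperature.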

[16] = qHTS assay for cell viability of HEK293 cells (AID 743288); conditions: ATP luminescence (CellTiter-Glo), 18 h; max response: hits give low values; note: % is set by controls: 0 for no effect and ±100 for the full control effect; nearly all actives have a fitted effect of over 50% in size
Summary of the method: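 Luminescent ATP quantitation served as the viability read-out. Cells (parental HEK293, 2,000/well) received compounds after at least 5 h at 37 C and were exposed for 18 h before a 30 min room-temperature reagent step.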

[17] = qHTS assay for cell viability of the p53RE-bla HCT-116 cell line (AID 743292); note: % is set by controls: 0 for no effect and ±100 for the full control effect; nearly all actives have a fitted effect of over 55% in size
Summary of the method: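 Compound-exposed HCT-116 (p53RE-bla) cells, 4,000 per well, were kept 16 h at 37 C following a 5 h preincubation. Cell number was estimated from total ATP by CellTiter-Glo luminescence read after 30 min at room temperature.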

Furin (Homo sapiens) = Furin (Homo sapiens) (UniProt P09958); experiment: Furin counterscreen qHTS for Zika virus inhibitors (AID 1347149);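 note: purified recombinant full-length human furin enzyme at 5 nM; fluorescence gain from furin cutting a BOC-RVRR-AMC peptide substrate over 15 min; top concentration of the series differs between compounds; plate controls were no-inhibitor control for no effect and no-enzyme control for full effect; nearly all actives have a fitted effect of over 70% in size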
Chain of Furin (Homo sapiens) (P09958 whole entry, looked up): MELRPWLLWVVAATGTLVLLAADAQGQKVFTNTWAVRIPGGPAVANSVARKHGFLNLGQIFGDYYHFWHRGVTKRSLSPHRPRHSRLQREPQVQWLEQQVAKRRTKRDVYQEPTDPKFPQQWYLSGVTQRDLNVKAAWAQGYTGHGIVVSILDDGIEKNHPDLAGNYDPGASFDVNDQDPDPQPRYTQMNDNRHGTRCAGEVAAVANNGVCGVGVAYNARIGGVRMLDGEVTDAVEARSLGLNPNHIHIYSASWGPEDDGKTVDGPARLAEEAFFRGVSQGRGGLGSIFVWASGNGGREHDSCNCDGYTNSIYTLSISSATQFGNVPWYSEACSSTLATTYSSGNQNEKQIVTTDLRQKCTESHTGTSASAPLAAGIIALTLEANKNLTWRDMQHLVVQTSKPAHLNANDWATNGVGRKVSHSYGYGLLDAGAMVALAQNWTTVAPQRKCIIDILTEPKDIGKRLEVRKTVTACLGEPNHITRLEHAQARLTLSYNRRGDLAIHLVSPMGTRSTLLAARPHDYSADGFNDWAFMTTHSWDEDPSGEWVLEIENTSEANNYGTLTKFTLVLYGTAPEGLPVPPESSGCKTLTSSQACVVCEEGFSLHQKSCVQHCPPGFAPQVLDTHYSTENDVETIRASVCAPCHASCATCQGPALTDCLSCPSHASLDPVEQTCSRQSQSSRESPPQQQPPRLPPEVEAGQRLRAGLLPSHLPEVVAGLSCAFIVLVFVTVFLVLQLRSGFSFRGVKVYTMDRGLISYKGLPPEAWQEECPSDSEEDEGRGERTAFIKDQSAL
Summary of the method: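 Fluorogenic cleavage of BOC-RVRR-AMC (2 microM final, Km ~15 µM) was monitored (ex 340, em 450 nm) at 37C after 15 min RT preincubation of 5 nM furin with compounds in HEPES pH 7.0 buffer with CaCl2 and Triton X-100. Percent inhibition was fitted to a 4-parameter Hill curve.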

[18] = Confirmatory screen GU Rhodamine qHTS for Zika virus inhibitors qHTS (AID 1347157); note: potency is the fitted concentration of half-maximal effect; nearly all actives have a fitted effect of over 70% in size
Summary of the method: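 Buffer 10 mM Tris-HCl pH 8.0, 0.01% Tween 20. Unlinked protease 25 nM; compound preincubation 15 min, RT, protected from light. Substrate Rhod110, 1.5 microM; ~15% conversion in 15 min.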

[19] = ZIKV-mCherry secondary qHTS for Zika virus inhibitors (AID 1347158); conditions: Vero cells, ZIKV-mCherry infection imaging, 48-72 h; note: potency is the fitted concentration of half-maximal effect
Summary of the method: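 Vero cells (5,000/well) were given compound, then infected with ZIKV-mCherry at MOI 1 for 48–72 h at 37 °C. After PFA fixation and Hoechst staining, imaging gave percent mCherry-positive cells. The positivity threshold was RFU above 450, 3 SD over negative controls.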

[20] = Confirmatory screen NINDS Rhodamine qHTS for Zika virus inhibitors (AID 1347161); note: potency is the fitted concentration of half-maximal effect; nearly all actives have a fitted effect of over 60% in size
Summary of the method: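 qHTS dose-response: 25 nM linked protease, pH 8.0 Tris/Tween buffer, cpd titration, 15 min RT preinc, 1.5 microM Rhod110 peptide, 15 min reaction (~15% conversion), Ex480/Em540; 4-parameter Hill fit.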

[21] = tested on: Zika virus NS2B-NS3 protease (linked); experiment: 384 well plate NINDS AMC confirmatory qHTS for Zika virus inhibitors (AID 1347163); conditions: Recombinant NS2B-NS3 protease, Ac-VKTGKR-AMC fluorescence; note: potency is the fitted concentration of half-maximal effect; nearly all actives have a fitted effect of over 50% in size
Summary of the method: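 Linked NS2B-NS3 protease (final 5 nM, 30 nM or 60 nM) was preincubated with compounds (final up to 1 mM) for ~15 minutes. Ac-VKTGKR-AMC substrate (final 30 microM) then reacted for 25 minutes at room temperature in the dark. Fluorescence (ex 355/em 460 nm) was normalized to no-enzyme and no-inhibitor controls.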

[22] = tested on: Zika virus NS2B-NS3 protease (linked construct); experiment: 384 well plate NINDS Rhodamine confirmatory qHTS for Zika virus inhibitors (AID 1347164); note: potency is the fitted concentration of half-maximal effect; nearly all actives have a fitted effect of over 65% in size
Summary of the method: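 Cleavage of Ac-LKRR-Rhodamine 110 (10 microM final) by linked protease (final 5, 30 or 60 nM) was followed as fluorescence at 485/538 nm after 25 min, room temperature, dark. Compounds preincubated ~15 min.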

[23] = biological target: Nuclear receptor subfamily 1 group I member 2 (Rattus norvegicus) (UniProt Q9R1A7); experiment: qHTS assay for small molecule activators of the rat pregnane X receptor (rPXR) signaling pathway (AID 651751; call rule not given here; note: 0% is about no effect); conditions: rPXR reporter cells, luciferase (One-Glo), 24 h
Chain of Nuclear receptor subfamily 1 group I member 2 (Rattus norvegicus) (Q9R1A7 whole entry, looked up): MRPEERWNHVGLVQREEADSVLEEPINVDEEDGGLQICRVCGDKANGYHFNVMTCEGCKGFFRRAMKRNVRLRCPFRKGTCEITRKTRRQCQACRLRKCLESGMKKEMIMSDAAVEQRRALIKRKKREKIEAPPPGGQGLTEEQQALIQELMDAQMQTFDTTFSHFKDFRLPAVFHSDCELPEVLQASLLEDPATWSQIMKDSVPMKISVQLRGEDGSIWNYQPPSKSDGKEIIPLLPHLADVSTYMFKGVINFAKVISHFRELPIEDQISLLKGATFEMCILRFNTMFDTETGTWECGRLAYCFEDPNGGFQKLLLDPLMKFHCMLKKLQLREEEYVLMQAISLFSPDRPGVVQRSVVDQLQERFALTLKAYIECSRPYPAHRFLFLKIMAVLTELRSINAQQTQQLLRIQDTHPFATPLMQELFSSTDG

Oc1c(Cl)c(Cl)c(Cl)c(Cl)c1Cl
active: Potency [4] 26.6 µM and 24.3 µM | Potency [5] 22.4 µM and 39.8 µM | Potency [7] 42.2 µM | Potency [8] 42.2 µM | Potency [10] 44.7 µM and 39.8 µM | Potency [12] 16.8 µM | Potency [18] 7.08 µM | Potency [19] 11.2 µM | Potency [20] 4.47 µM | Potency [21] 355 µM | Potency [22] 70.8 µM
inactive: max response [1] 12.8% and -17.7% | activity change % (negative = inhibition) [2] -4.36% | Potency [3] | activation [6] -1.59% | outcome [9] | max response [11] 18.2% and 10.1% | Potency [13] | outcome [14] | max response [15] -14.8% and -25.3% | max response [16] -15.6% and -10.7% | outcome [17] | Potency (Furin (Homo sapiens)) | max response [23] -11.9% and -10.8%
